Assay results as given in PubChem BioAssay AID1159580 (chemical genetic matrix, 2015).
Screen size: about 5,500 compounds; about 2,000 (36%) were called active. Not shown: some 18% with an inconclusive outcome. Some of the results follow. Unmarked numbers belong to inactive results. Rule as the data show it: active = normalized growth mostly below about 0.91 (no sharp cut-off); inconclusive = no clear call, values can overlap the other calls; inactive = mostly above about 0.92.

Assay: chemical genetic growth profiling, strain panel (AID 1159580);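 also: tested at 20 µM; growth read once vehicle control cultures reached saturation at 30 °C; 1 = growth at the plate median or of vehicle wells; lower values mean less growth of the strain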
Details: growth OD

In the case of `COc1ccc2cc1Oc1ccc(cc1)C[C@H]1c3cc(c(OC)cc3CCN1C)Oc1c(OC)c(OC)cc3c1[C@H](C2)N(C)CC3`, the normalized growth (S. cerevisiae deletion strains, locus YKL009W, strain mrt4, hits give low values) is reported as 1.02, the normalized growth (S. cerevisiae deletion strains, locus YKL068W, hits give low values) is reported as 1.01 and the normalized growth (S. cerevisiae deletion strains, locus YKL085W, strain MDH1 (second series), hits give low values) is reported as 1.01. It also gave a normalized growth (S. cerevisiae deletion strains, locus YKL085W, strain MDH1, hits give low values) of 1.01, a normalized growth (S. cerevisiae deletion strains, locus YKL160W, strain elf1, hits give low values) of 0.99 and a normalized growth (S. cerevisiae deletion strains, locus YKL190W, strain CNB1, hits give low values) of 1.01. It also gave a normalized growth (S. cerevisiae deletion strains, locus YKR001C, strain vps1, hits give low values) of 0.973, a normalized growth (S. cerevisiae deletion strains, locus YKR026C, strain gcn3, hits give low values) of 1 and a normalized growth (S. cerevisiae deletion strains, locus YKR091W, strain srl3, hits give low values) of 1. It also gave a normalized growth (S. cerevisiae deletion strains, locus YLL001W, strain dnm1, hits give low values) of 0.986, a normalized growth (S. cerevisiae deletion strains, locus YLL026W, hits give low values) of 1 and a normalized growth (S. cerevisiae deletion strains, locus YLL041C, strain sdh2, hits give low values) of 1. For the same compound, the normalized growth (S. cerevisiae deletion strains, locus YLR027C, strain aat2, hits give low values) was 1.01, the normalized growth (S. cerevisiae deletion strains, locus YLR039C, strain RIC1, hits give low values) was 0.94 and the normalized growth (S. cerevisiae deletion strains, locus YLR058C, strain SHM2, hits give low values) was 1.01. It also gave a normalized growth (S. cerevisiae deletion strains, locus YLR102C, strain apc9, hits give low values) of 1.01, a normalized growth (S. cerevisiae deletion strains, locus YLR113W, strain HOG1, hits give low values) of 1.07 and a normalized growth (S. cerevisiae deletion strains, locus YLR221C, strain rsa3, hits give low values) of 1.01. The normalized growth (S. cerevisiae deletion strains, locus YLR258W, strain gsy2, hits give low values) was 1.01, the normalized growth (S. cerevisiae deletion strains, locus YLR262C, strain YPT6 (second series), hits give low values) was 0.975 and the normalized growth (S. cerevisiae deletion strains, locus YLR262C, strain YPT6, hits give low values) was 0.993. The normalized growth (S. cerevisiae deletion strains, locus YLR268W, strain sec22, hits give low values) was 1.01, the normalized growth (S. cerevisiae deletion strains, locus YLR320W, strain mms22, hits give low values) was 0.987 and the normalized growth (S. cerevisiae deletion strains, locus YLR330W, strain CHS5, hits give low values) was 1.02. The normalized growth (S. cerevisiae deletion strains, locus YLR342W, strain FKS1 (second series), hits give low values) was 0.885, the normalized growth (S. cerevisiae deletion strains, locus YLR342W, strain FKS1, hits give low values) was 1.01 and the normalized growth (S. cerevisiae deletion strains, locus YLR357W, strain rsc2, hits give low values) was 0.977. It also gave a normalized growth (S. cerevisiae deletion strains, locus YLR370C, strain arc18, hits give low values) of 0.914, a normalized growth (S. cerevisiae deletion strains, locus YLR371W, strain rom2, hits give low values) of 1.01 and a normalized growth (S. cerevisiae deletion strains, locus YLR384C, strain iki3, hits give low values) of 1.01. The normalized growth (S. cerevisiae deletion strains, locus YLR418C, strain cdc73, hits give low values) was 0.96, the normalized growth (S. cerevisiae deletion strains, locus YML016C, strain PPZ1, hits give low values) was 1 and the normalized growth (S. cerevisiae deletion strains, locus YML032C, strain rad52, hits give low values) was 1.01. For the same compound, the normalized growth (S. cerevisiae deletion strains, locus YML120C, strain ndi1, hits give low values) was 1.02, the normalized growth (S. cerevisiae deletion strains, locus YML124C, strain tub3, hits give low values) was 1.02 and the normalized growth (S. cerevisiae deletion strains, locus YMR058W, strain fet3, hits give low values) was 1. The normalized growth (S. cerevisiae deletion strains, locus YMR078C, strain ctf18, hits give low values) was 1.02, the normalized growth (S. cerevisiae deletion strains, locus YMR125W, strain sto1, hits give low values) was 0.992 and the normalized growth (S. cerevisiae deletion strains, locus YMR129W, hits give low values) was 1.02. For the same compound, the normalized growth (S. cerevisiae deletion strains, locus YMR205C, strain PFK2, hits give low values) was 0.963, the normalized growth (S. cerevisiae deletion strains, locus YMR223W, strain ubp8, hits give low values) was 0.986 and the normalized growth (S. cerevisiae deletion strains, locus YMR231W, strain pep5, hits give low values) was 1.01. The normalized growth (S. cerevisiae deletion strains, locus YMR263W, strain SAP30, hits give low values) was 1, the normalized growth (S. cerevisiae deletion strains, locus YMR307W, strain GAS1, hits give low values) was 0.966 and the normalized growth (S. cerevisiae deletion strains, locus YNL067W, strain RPL9B, hits give low values) was 1.01. It also gave a normalized growth (S. cerevisiae deletion strains, locus YNL071W, strain lat1, hits give low values) of 0.998, a normalized growth (S. cerevisiae deletion strains, locus YNL128W, strain TEP1, hits give low values) of 1.01 and a normalized growth (S. cerevisiae deletion strains, locus YNL153C, strain GIM3, hits give low values) of 0.995. The normalized growth (S. cerevisiae deletion strains, locus YNL183C, strain NPR1, hits give low values) was 0.999, the normalized growth (S. cerevisiae deletion strains, locus YNL209W, strain ssb2, hits give low values) was 0.995 and the normalized growth (S. cerevisiae deletion strains, locus YNL233W, strain BNI4, hits give low values) was 0.995. It also gave a normalized growth (S. cerevisiae deletion strains, locus YNL248C, strain rpa49, hits give low values) of 1.01, a normalized growth (S. cerevisiae deletion strains, locus YNL250W, strain rad50, hits give low values) of 1.02 and a normalized growth (S. cerevisiae deletion strains, locus YNL271C, strain bni1, hits give low values) of 1.01. For the same compound, the normalized growth (S. cerevisiae deletion strains, locus YNL298W, strain CLA4, hits give low values) was 1.01, the normalized growth (S. cerevisiae deletion strains, locus YNL307C, strain MCK1, hits give low values) was 0.902 (active) and the normalized growth (S. cerevisiae deletion strains, locus YNL322C, strain KRE1 (second series), hits give low values) was 1.01. For the same compound, the normalized growth (S. cerevisiae deletion strains, locus YNL322C, strain KRE1, hits give low values) was 1.02, the normalized growth (S. cerevisiae deletion strains, locus YNR049C, strain mso1, hits give low values) was 0.991 and the normalized growth (S. cerevisiae deletion strains, locus YNR052C, strain pop2, hits give low values) was 0.968. It also gave a normalized growth (S. cerevisiae deletion strains, locus YOL006C, strain TOP1, hits give low values) of 0.632, a normalized growth (S. cerevisiae deletion strains, locus YOL012C, strain htz1) of 0.904 and a normalized growth (S. cerevisiae deletion strains, locus YOL147C, strain pex11, hits give low values) of 1.01. For the same compound, the normalized growth (S. cerevisiae deletion strains, locus YOR001W, strain rrp6, hits give low values) was 1, the normalized growth (S. cerevisiae deletion strains, locus YOR061W, strain CKA2, hits give low values) was 0.993 and the normalized growth (S. cerevisiae deletion strains, locus YOR069W, strain VPS5, hits give low values) was 1.01. For the same compound, the normalized growth (S. cerevisiae deletion strains, locus YOR070C, strain gyp1, hits give low values) was 1, the normalized growth (S. cerevisiae deletion strains, locus YOR080W, strain dia2, hits give low values) was 0.995 and the normalized growth (S. cerevisiae deletion strains, locus YOR083W, strain WHI5, hits give low values) was 0.968. It also gave a normalized growth (S. cerevisiae deletion strains, locus YOR106W, strain vam3, hits give low values) of 0.961, a normalized growth (S. cerevisiae deletion strains, locus YOR136W, strain idh2, hits give low values) of 0.999 and a normalized growth (S. cerevisiae deletion strains, locus YOR144C, strain elg1, hits give low values) of 1.01. It also gave a normalized growth (S. cerevisiae deletion strains, locus YOR184W, strain ser1, hits give low values) of 1.02, a normalized growth (S. cerevisiae deletion strains, locus YOR231W, strain MKK1, hits give low values) of 0.974 and a normalized growth (S. cerevisiae deletion strains, locus YOR265W, strain rbl2, hits give low values) of 0.984. The normalized growth (S. cerevisiae deletion strains, locus YOR270C, strain vph1, hits give low values) was 0.723 (active), the normalized growth (S. cerevisiae deletion strains, locus YOR290C, strain snf2, hits give low values) was 0.937 and the normalized growth (S. cerevisiae deletion strains, locus YOR316C, strain cot1, hits give low values) was 1.01. It also gave a normalized growth (S. cerevisiae deletion strains, locus YPL051W, strain arl3, hits give low values) of 0.982, a normalized growth (S. cerevisiae deletion strains, locus YPL055C, strain LGE1, hits give low values) of 0.975 and a normalized growth (S. cerevisiae deletion strains, locus YPL078C, strain atp4, hits give low values) of 0.974. The normalized growth (S. cerevisiae deletion strains, locus YPL106C, strain sse1, hits give low values) was 0.984, the normalized growth (S. cerevisiae deletion strains, locus YPL240C, strain hsp82, hits give low values) was 1.01 and the normalized growth (S. cerevisiae deletion strains, locus YPL241C, strain CIN2, hits give low values) was 1. For the same compound, the normalized growth (S. cerevisiae deletion strains, locus YPL256C, strain CLN2, hits give low values) was 1.02, the normalized growth (S. cerevisiae deletion strains, locus YPR119W, strain clb2, hits give low values) was 1.01 and the normalized growth (S. cerevisiae deletion strains, locus YPR141C, strain kar3, hits give low values) was 1.02. For the same compound, the normalized growth (S. cerevisiae deletion strains, locus YPR163C, strain tif3, hits give low values) was 0.987, the normalized growth (S. cerevisiae deletion strains, locus YPR167C, strain met16, hits give low values) was 1.01 and the normalized growth (S. cerevisiae deletion strains, strain wtn01, hits give low values) was 1. For the same compound, the normalized growth (S. cerevisiae strains, strain wild type, hits give low values) was 0.981.
